DT40 TDP1 CPT: growth inhibition of DT40 Tdp1-/-;hTDP1 cells with camptothecin (screen for TDP1 inhibitors) | 12% of 420,000 active | chicken DT40 Tdp1-/-;hTDP1 cells + 20 nM CPT, ATP luminescence, 48 h | AID 686979 | Potency, µM (top dose mostly 46.2 µM), without a hit: top-dose activity change, negative = growth inhibition, usual class: inhibitors; also: potency is read from the fitted curve at half-maximal effect; % is scaled to controls: 0 for no effect and ±100 for the full control effect; nearly all actives have a fitted effect of over 55% in size
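Chicken DT40 Tdp1-/- cells complemented with human TDP1, 400 cells/well, exposed to compounds plus 20 nM camptothecin for at least 48 h at 37 C; viability read as ATP content by CellTiter-Glo luminescence.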
TDP1 cell noCPT: qHTS for Inhibitors of human tyrosyl-DNA phosphodiesterase 1 (TDP1): qHTS in cells in absence of CPT. DT40 Tdp1-/- hTDP1 cells, no CPT, ATP luminescence, 48 h. Potency, µM (titrated, usually from 46.2 µM), for the others: at the highest dose activity change, negative = growth inhibition, usual class: inhibitors. 15% of 420,000 active. AID 686978, 2013; also: potency is read from the fitted curve at half-maximal effect; % is scaled to controls: 0 for no effect and ±100 for the full control effect; nearly all actives have a fitted effect of over 55% in size
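Seeded 400 DT40-hTDP1 cells/well (vehicle DMSO, no 20 nM CPT); pinned compounds; ≥48 hr at 37 °C; CellTiter-Glo luminescence as viability measure.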
D3 antag: antagonists of human D3 dopamine receptor; D3R cells, DiscoveRx beta-arrestin luminescence, antagonist mode; stronger effect = lower value; max response, negative = inhibition, %; 2.5% of 360,000 active; AID 652054; in the data active = max response below about -50%; inconclusive = no clear call, values can overlap the other calls; also: % is scaled to controls: 0 for no effect and ±100 for the full control effect
Target sequence (P35462 whole entry, looked up): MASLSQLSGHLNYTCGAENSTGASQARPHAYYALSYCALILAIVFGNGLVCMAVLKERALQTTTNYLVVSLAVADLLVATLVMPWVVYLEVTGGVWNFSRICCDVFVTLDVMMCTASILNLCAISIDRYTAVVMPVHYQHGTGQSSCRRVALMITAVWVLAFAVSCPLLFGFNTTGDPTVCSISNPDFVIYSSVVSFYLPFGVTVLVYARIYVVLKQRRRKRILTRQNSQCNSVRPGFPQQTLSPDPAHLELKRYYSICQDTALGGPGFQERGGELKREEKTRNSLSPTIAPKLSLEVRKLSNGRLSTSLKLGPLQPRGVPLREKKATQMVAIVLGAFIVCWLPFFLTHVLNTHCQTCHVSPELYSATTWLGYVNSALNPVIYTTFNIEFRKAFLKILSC
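Cells expressing the human receptor were seeded at 1500 cells/well, incubated overnight at 37 degrees C in 5% CO2, then exposed to library compounds with dopamine controls for 90 minutes at 37 degrees C before luminescent detection.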
ClpP mod: qHTS Assay for Activators of ClpP; ATP-dependent Clp protease proteolytic subunit (Bacillus subtilis (strain 168)), P80244; purified B. subtilis ClpP, FRET peptide cleavage, 20 min; Potency, µM (top dose mostly 57.5 µM), without a hit: at the highest dose activity change, negative = active; 1.9% of 340,000 active; active = well fitted falling curve with a large enough effect; inconclusive = small, poorly fitted or top-dose-only effect; inactive = no such curve, though single readings can be large or run the other way; also: potency is read from the fitted curve at half-maximal effect; the source files actives as falling curves though it sought activators and does not explain the sign; nearly all actives have a fitted effect of over 65% in size
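Buffer: 100 mM Tris/HCl pH8, 100 mM KCl, 0.05% low protease BSA, 2.5% glycerol, 0.01% Tween-20. ClpP 10 microg/mL final; 20 min RT; delta FRET normalized to ADEP and DMSO controls.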
DRD3 agonist: activates the human D3 dopamine receptor | AID 652048 | max activation, % | D3R DiscoveRx beta-arrestin cells, luminescence, 90 min | P35462 | 0.58% of 410,000 active; in the data active = max activation above about 30%; also: 0% is about no effect
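Agonist mode: compounds and dopamine controls were applied to plated cells for 90 min at 37 degrees C after an overnight attachment at 1500 cells/well. Luminescent read-out followed 30 - 60 minutes at room temperature with DiscoveRx detection reagent.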
IL1B secr inh: blocks inflammasome-driven IL-1 beta release; THP-1 LPS/ATP IL-1B secretion, AlphaLISA, 16 h; stronger effect = lower value; activity change, % at 57.5 µM; 4.7% of 360,000 active; AID 743279; in the data active = activity change below about -50%; inconclusive = mostly about -30% to -49%; also: % is scaled to controls: 0 for no effect and ±100 for the full control effect
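Secreted IL-1B measured by AlphaLISA bead assay after 16 h compound exposure of THP-1 cells; compounds (final up to 57.5 uM) added 1 h before LPS (250 ng/mL) and ATP (1.25 mM) stimulation; lower signal means less secretion.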
The depositor's hits bear a star; ? = inconclusive; / = no result given; [ ] = remark or other dose. The list is not random: actives were taken first. Their share in the collection is about 21%. Unless noted, calls follow the shape of the dose curve; as a rule, active = well fitted inhibition curve with a large enough effect; inconclusive = small, poorly fitted or top-dose-only effect; inactive = flat fitted curve, though single readings scatter.

SMILES	DT40 TDP1 CPT	TDP1 cell noCPT	D3 antag	ClpP mod	DRD3 agonist	IL1B secr inh
COc1cc2c(cc1OC)C(COc1cc(C)cc(C)c1)N(C(=O)C(C)(C)C)CC2 (configuration not stated)	?	26µM*	/	3%	7	/
Cc1c(CNCCc2ccc(S(N)(=O)=O)cc2)c(C(=O)O)c(C)n1Cc1ccc(Cl)cc1	-1%	?	/	-1%	-15	/
COc1ccc(CN2CCN(Cc3csc(C(C)=O)c3)CC2CCO)c(C)c1C (configuration not stated)	-10%	10µM*	1	/	-10	-16
Cc1cscc1-c1cc2nc(NCCCN(C)C)n(C)c(=O)c2s1	16µM*	?	2	?	4	?
CC(C)C[C@H](NC(=O)N1CC(=O)Nc2ccccc21)C(=O)N[C@@H](Cc1ccccc1)C(=O)O	-2%	-2%	-2	-5%	-30	3
Cc1c(C(=O)c2ccc(Cl)c(Cl)c2)cnc2cc3c(cc12)OCO3	?	?	-56*	-1%	2	-22
CCCN1CCC(=O)N([C@H](CSc2ccc(OC)cc2)c2ccccc2)CC1	?	16µM*	-15	-9%	-35	12
COc1cc2c(cc1NS(=O)(=O)c1cccc(C#N)c1)n(C)c(=O)n2C	21µM*	?	/	-2%	0	/
O=C(/C=C/c1ccc(Cl)cc1)N1CCC(c2nc3ccccc3o2)CC1	?	?	/	2%	9	/
CSCc1c(C(=O)N2CCCc3ccccc32)oc2ccccc12	15µM*	?	-18	-7%	-21	-1
COc1ccc(CCNCc2cc3ccc(C)cc3[nH]c2=O)cc1OC	-17%	-21%	-20	-14%	2	-22
CCOC(=O)c1ccc(CC(=O)c2ccc(O)c(O)c2O)o1	?	?	-11	/	-2	-12
O=C(CN1CCCCC1)NCC(=O)Nc1ccc(F)c(F)c1F	4%	-2%	-1	1%	-21	-4
COCC1CCCN(Cc2ccc3c(c2)CN(C(=O)c2cnn(C(C)C)c2)CCO3)C1 (configuration not stated)	13%[9.04 µM]	-22%	/	/	/	/
CCNC(=S)Nc1cccc(S(=O)(=O)NC2=NCCC2)c1	19%	1%	-13	/	-2	2
FC(F)(F)c1cccc(-c2nc3nc(Cl)c(Cl)nc3[nH]2)c1	7.3µM*	2.1µM*	-4	4%	3	-18
COc1cccc(-c2ccc(NC(=O)C3CCCN(Cc4ccccn4)C3)cc2)c1 (configuration not stated)	?	?	-14	-1%	1	19
O=C(C[N+]12CN3CN(CN(C3)C1)C2)c1ccc(Cl)cc1	?	?	/	0%	/	/
CCOc1ccccc1-c1nc(-c2ccc(C)nc2OC)no1	?	?	17	28µM*	0	-5
Cc1cccc2c(=O)[nH]c3c(-c4nc(-c5ccc(Cl)cc5)cs4)c(O)cn3c12	4µM*	7.1µM*	/	4%	/	/
O=S(=O)(c1ccc(Cl)cc1)N1CCCC1c1nc(-c2cccc(Cl)c2)no1 (configuration not stated)	23µM*	?	22	1%	5	8
CCCCC[C@@H](C)N1C[C@H](COCc2ccccc2)Oc2cc(N3CCC[C@H]3CO)ccc2S1(=O)=O	9.2µM*	16µM*	-6	-15%	5	22
CCOC(=O)c1cnc(NCc2ccccc2OC)c2ccccc12	?	?	/	4%	-1	/
CCOC(=O)c1cc(C#N)c(Oc2ccccc2OC)nc1-c1ccccc1	?	23µM*	-24	?	-9	-1
Cc1ccc2cccc(NC(=O)c3ccc(-c4cccc(Cl)c4Cl)o3)c2n1	/	/	/	-4%	-5	/
COc1cc2c(cc1OC)C1CCc3cc4c(cc3C1N=C2)OCO4 (configuration not stated)	16µM*	13µM*	18	-11%	0	-20
CCOC(=O)Cc1cc(=O)n(-c2nc3ccccc3s2)[nH]1	-29%	18µM*	-9	-2%	3	13
O=C(CCNC(=O)c1ccc(Cl)cc1)NNC(=O)c1ccc(F)cc1	12%	16%	17	-2%	7	20

Assay outcomes (PubChem BioAssay)
